Assay results from PubChem BioAssay.
The source made the active and inactive calls.

Legend:
[1] = binders of probe aFSTL3 on microarray, primary screen, stem cell growth factor project, biochemical, small-molecule microarray, fluorescence 635/667 (AID 1064); settings: higher = more signal;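 further: measures binding of the biotinylated anti-FSTL3 antibody to printed compounds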
[2] = binders from COS7 lysate, DM2A8 probe, primary screen, torsin A project, cell lysate, small-molecule microarray, fluorescence 635/667 (AID 1065); settings: higher = more signal, COS7 lysate expressing mutant human TOR1A
[3] = binders of probe aFGF2 on microarray, primary screen, stem cell growth factor project, biochemical, small-molecule microarray, fluorescence 635/667 (AID 1067); settings: higher = more signal;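 further: measures binding of biotinylated aFGF2 protein to printed compounds on slides; z-score merges feature fluorescence and signal-to-noise across triplicate slides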
[4] = binders of probe aFGF10 on microarray, primary screen, stem cell growth factor project, biochemical, small-molecule microarray, fluorescence 635/667 (AID 1071); settings: higher = more signal;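 further: score merges 667 nm spot intensity and signal to noise from triplicate slides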
[5] = target: Neurogenic locus notch homolog protein 2 (Homo sapiens) (UniProt Q04721); test: Notch2 binders on small-molecule microarrays, primary screen, biochemical, small-molecule microarray, 635 nm fluorescence, stem cell growth factors (AID 1073); settings: Notch2 binding, higher = more signal
Neurogenic locus notch homolog protein 2 (Homo sapiens), sequence (Q04721 whole entry, looked up, canonical isoform): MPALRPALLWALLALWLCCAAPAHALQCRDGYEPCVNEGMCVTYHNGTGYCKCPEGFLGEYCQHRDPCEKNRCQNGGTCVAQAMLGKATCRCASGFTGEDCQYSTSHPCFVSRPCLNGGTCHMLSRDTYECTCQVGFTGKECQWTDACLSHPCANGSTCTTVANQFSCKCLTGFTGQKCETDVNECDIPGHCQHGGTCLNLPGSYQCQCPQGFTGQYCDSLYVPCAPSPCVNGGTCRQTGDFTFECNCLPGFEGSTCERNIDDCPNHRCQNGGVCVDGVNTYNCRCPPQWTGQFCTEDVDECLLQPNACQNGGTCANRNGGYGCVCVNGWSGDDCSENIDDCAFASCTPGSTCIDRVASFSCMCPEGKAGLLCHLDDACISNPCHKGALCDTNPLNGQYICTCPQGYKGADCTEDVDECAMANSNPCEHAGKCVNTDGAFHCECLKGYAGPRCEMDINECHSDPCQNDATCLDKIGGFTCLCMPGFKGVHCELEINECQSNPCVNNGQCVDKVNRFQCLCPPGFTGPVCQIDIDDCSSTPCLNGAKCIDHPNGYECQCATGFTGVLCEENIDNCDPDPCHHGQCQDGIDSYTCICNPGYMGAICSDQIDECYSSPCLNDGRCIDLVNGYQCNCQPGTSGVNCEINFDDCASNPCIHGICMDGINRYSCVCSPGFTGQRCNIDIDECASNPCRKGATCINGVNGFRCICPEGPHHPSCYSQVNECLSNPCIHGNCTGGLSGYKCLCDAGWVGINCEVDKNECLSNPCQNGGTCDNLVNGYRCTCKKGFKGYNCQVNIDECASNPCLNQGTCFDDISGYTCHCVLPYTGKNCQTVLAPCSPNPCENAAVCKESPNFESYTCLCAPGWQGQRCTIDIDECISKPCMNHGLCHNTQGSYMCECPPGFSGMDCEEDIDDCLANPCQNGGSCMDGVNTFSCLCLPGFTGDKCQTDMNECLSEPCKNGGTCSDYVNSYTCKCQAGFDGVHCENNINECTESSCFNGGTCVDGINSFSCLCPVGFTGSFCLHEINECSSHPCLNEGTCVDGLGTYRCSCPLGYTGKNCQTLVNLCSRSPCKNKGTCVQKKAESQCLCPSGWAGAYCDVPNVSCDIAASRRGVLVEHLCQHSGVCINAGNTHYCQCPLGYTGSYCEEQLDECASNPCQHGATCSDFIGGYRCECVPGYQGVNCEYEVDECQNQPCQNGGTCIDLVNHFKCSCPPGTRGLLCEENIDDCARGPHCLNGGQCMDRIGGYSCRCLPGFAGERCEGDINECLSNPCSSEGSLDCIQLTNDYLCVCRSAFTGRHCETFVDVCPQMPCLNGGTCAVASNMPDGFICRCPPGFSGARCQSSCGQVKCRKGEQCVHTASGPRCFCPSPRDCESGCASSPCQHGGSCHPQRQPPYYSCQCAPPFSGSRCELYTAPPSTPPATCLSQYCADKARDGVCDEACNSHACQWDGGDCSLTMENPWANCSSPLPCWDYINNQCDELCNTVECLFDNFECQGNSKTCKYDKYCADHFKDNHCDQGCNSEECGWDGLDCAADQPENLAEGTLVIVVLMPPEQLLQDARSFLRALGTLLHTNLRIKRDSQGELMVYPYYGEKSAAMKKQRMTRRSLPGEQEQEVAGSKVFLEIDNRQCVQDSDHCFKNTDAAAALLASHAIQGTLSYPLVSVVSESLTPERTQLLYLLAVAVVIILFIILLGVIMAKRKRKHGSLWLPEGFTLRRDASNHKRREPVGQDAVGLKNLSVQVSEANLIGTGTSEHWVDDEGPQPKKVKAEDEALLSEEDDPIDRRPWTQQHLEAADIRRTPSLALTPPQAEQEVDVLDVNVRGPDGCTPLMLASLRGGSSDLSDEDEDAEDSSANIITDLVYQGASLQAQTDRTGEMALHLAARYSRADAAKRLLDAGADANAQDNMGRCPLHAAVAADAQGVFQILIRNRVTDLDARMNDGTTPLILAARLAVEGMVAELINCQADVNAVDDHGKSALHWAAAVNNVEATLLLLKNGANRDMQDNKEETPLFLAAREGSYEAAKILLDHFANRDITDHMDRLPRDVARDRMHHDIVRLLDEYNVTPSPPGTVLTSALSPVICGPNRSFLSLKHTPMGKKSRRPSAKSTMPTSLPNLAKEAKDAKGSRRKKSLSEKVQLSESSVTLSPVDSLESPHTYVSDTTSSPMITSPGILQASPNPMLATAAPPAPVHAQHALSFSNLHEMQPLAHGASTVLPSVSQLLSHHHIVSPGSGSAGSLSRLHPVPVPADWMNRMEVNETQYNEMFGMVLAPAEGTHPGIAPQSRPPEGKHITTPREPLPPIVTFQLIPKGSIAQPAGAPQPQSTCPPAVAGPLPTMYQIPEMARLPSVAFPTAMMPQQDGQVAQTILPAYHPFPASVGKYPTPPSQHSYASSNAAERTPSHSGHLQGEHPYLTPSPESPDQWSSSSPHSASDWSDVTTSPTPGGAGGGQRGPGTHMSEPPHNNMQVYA

[6] = target: Pro-neuregulin-1, membrane-bound isoform (Homo sapiens) (UniProt Q02297); test: NRG1 binders on small-molecule microarrays, primary screen, psychiatric disease protein project, biochemical, small-molecule microarray, fluorescence 635/667 (AID 1075); settings: NRG1 binding, 635 nm fluorescence, higher = more signal;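 further: score combines 667 nm spot fluorescence with signal to noise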
[7] = tested on: Neuregulin-1 EGF-like domain; test: binders of neuregulin-1 EGF-like domain, primary screen, biochemical, small-molecule microarray, 635 nm fluorescence (AID 1081); settings: small-molecule microarray binding, higher = more signal;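 further: binding of the protein to compounds printed on small-molecule microarray slides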
[8] = FRG1 promoter luciferase signal modulators, primary screen, FRG1 inhibition for FSHD, cell-based, C2C12 myotubes, firefly/Renilla luciferase, luminescence (AID 1084); settings: higher = more signal, called active from +8 up or from −8 down
[9] = binders of probe aFST on microarray, primary screen, stem cell growth factor project, biochemical, small-molecule microarray, fluorescence 635/667 (AID 1086); settings: higher = more signal;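 further: score merges 667 nm fluorescence with signal-to-noise of each printed compound spot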
[10] = binders of probe aHhip on microarray, primary screen, stem cell growth factor project, biochemical, small-molecule microarray, fluorescence 635/667 (AID 1087); settings: higher = more signal;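 further: score merges spot fluorescence at 667nm with spot signal to noise ratio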
[11] = tested on: PRMT1 (protein arginine N-methyltransferase 1); test: PRMT1 binders on small-molecule microarrays, primary screen, biochemical, small-molecule microarray, 635 nm fluorescence (AID 1088); settings: small-molecule microarray binding, higher = more signal;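 further: binding of Prmt1 protein to compounds spotted on small-molecule microarray slides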
[12] = yeast growth modulation, basal conditions, primary screen, YJM789 clinical isolate, OD600, 24 h (AID 1089);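 further: growth of clinical yeast isolate S. cerevisiae YJM 789 seeded 1000 cells per well; test concentration not given here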; settings: S. cerevisiae YJM789 growth, higher = more signal, called active from +8 up or from −8 down
[13] = fission yeast growth modulation, primary screen, strain 972, OD600, 24 h, no modulator (AID 1090);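 further: basal condition with compound alone and no growth modifier present; test concentration not given here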; settings: S. pombe 972 growth, higher = more signal, called active from +8 up or from −8 down
[14] = S. cerevisiae growth modulation with rapamycin, primary screen, strain BY4716, OD600, 96 h (AID 1091); settings: higher = more signal, called active from +8 up or from −8 down; further: test concentration not given here
[15] = target: Torsin-1A-interacting protein 2 (Homo sapiens) (UniProt Q8NFQ8); test: LULL1 binders on small-molecule microarray, primary screen, cell lysate, human LULL1 lysate, 635/667 nm fluorescence (AID 1092); settings: hLULL1 lysate binding, 635 nm fluorescence, higher = more signal;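 further: probe is lysate of COS7 cells overexpressing human LULL1; score merges per-feature 667 nm fluorescence with signal-to-noise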
[16] = E. coli growth modulation, two-sided OD650, primary screen, E. coli filamentation project, strain DRC41, 24 h (AID 1093); settings: OD650, 24 h, higher = more signal, called active from +8 up or from −8 down;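 further: MC1000 strain lacking acrAB efflux and sulA so SOS filamentation is blocked; test concentration not given here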
[17] = small-molecule microarray binders of probe aLefty2, primary screen, biochemical, biotinylated probe, 635/667 nm fluorescence (AID 1094); settings: higher = more signal;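 further: score merges spot fluorescence near 667 nm with spot signal-to-noise ratio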
[18] = tested on: Noggin (protein binding on small-molecule microarray); test: Noggin binders on small-molecule microarray, primary screen, biochemical, 635/667 nm fluorescence (AID 1095); settings: 635 nm fluorescence, higher = more signal;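 further: score merges 667 nm feature fluorescence with signal to noise over triplicate slides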
[19] = target: Neurogenic locus notch homolog protein 3 (Homo sapiens) (UniProt Q9UM47); test: NOTCH3 binders on small-molecule microarray, primary screen, biochemical, 635/667 nm fluorescence (AID 1096); settings: NOTCH3 binding, 635 nm fluorescence, higher = more signal
Neurogenic locus notch homolog protein 3 (Homo sapiens), sequence (Q9UM47 whole entry, looked up): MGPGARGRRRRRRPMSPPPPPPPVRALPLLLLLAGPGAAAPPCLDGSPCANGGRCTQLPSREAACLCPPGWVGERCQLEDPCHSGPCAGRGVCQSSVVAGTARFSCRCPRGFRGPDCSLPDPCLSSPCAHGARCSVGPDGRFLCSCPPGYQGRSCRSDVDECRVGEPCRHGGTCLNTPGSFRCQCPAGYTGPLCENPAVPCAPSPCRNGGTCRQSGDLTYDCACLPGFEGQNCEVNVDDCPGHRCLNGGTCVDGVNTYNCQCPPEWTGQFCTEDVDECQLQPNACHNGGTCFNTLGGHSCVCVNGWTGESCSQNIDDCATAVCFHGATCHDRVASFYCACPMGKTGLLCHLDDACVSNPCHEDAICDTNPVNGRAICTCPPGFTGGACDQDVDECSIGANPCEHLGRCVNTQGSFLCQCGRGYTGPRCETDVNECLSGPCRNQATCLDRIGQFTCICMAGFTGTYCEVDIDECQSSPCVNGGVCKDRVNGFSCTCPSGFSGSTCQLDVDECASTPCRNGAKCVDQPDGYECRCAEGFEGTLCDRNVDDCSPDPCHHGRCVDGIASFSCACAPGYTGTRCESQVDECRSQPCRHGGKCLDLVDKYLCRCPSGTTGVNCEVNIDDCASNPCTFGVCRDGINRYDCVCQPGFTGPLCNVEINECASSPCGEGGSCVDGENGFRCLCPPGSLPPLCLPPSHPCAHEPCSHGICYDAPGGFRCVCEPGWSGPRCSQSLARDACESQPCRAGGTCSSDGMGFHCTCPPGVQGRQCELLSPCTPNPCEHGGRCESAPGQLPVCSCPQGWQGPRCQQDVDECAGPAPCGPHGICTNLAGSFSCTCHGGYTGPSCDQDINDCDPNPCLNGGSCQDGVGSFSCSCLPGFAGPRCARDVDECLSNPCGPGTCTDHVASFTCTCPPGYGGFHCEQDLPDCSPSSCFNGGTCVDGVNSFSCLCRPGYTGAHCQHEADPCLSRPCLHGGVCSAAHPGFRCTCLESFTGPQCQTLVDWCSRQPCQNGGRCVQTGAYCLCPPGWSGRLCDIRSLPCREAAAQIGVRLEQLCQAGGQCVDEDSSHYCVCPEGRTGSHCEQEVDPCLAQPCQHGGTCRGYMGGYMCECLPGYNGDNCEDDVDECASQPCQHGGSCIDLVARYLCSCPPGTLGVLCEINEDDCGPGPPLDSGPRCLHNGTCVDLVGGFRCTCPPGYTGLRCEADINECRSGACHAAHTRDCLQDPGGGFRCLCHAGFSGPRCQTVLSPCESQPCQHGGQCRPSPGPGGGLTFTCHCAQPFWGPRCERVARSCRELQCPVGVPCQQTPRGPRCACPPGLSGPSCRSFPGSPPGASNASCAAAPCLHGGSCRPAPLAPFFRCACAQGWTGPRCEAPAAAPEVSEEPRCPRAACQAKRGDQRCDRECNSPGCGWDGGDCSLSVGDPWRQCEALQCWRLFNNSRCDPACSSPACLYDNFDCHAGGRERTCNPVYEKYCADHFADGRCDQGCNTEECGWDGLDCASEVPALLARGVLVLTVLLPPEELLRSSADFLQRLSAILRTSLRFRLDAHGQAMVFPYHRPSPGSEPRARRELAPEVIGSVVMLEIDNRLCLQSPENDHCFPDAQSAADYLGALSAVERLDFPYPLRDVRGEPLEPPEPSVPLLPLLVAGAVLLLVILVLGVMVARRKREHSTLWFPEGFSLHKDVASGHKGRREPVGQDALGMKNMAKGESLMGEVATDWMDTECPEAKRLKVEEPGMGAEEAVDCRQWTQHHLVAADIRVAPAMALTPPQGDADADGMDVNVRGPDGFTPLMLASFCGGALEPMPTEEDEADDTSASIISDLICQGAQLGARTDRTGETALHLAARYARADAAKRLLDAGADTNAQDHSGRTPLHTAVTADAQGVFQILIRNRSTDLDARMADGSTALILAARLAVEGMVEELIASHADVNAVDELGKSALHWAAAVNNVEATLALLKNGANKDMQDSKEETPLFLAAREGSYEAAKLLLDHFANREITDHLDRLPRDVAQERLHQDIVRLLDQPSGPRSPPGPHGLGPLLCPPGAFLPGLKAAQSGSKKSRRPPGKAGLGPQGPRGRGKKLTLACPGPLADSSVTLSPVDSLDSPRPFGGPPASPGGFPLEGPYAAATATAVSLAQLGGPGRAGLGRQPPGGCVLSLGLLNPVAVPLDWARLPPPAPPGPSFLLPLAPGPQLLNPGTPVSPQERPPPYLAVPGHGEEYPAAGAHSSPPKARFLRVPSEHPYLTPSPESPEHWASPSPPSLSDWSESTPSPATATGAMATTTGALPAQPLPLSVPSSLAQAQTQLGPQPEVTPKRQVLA

[20] = small-molecule microarray binders of probe aEGFR, primary screen, biochemical, biotinylated probe, 635/667 nm fluorescence (AID 1097); settings: higher = more signal;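 further: probe is a biotinylated anti-EGFR antibody binding compounds printed on slides; score combines fluorescence near 667 nm and signal to noise of each spot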

| Structure (SMILES) | composite z-score [1] | composite z-score [2] | composite z-score [3] | composite z-score [4] | composite z-score [5] | composite z-score [6] | composite z-score [7] | z-score [8] | composite z-score [9] | composite z-score [10] | composite z-score [11] | z-score [12] | z-score [13] | z-score [14] | composite z-score [15] | z-score [16] | composite z-score [17] | composite z-score [18] | composite z-score [19] | composite z-score [20] |
| --- | --- | --- | --- | --- | --- | --- | --- | --- | --- | --- | --- | --- | --- | --- | --- | --- | --- | --- | --- | --- |
| COc1ccc(O[C@H]2C=C[C@@H](c3ccccc3)O[C@@H]2COC(=O)CCC(C)=NOC[C@@H](O)[C@H]2O[C@@H]3OC(C)(C)O[C@@H]3[C@H]2O)cc1 | -0.522 | 0.62 | -0.102 | 0.497 | 0.624 | 0.0094 | 0.724 | 0.452 (inactive) | 0.659 | -0.0994 | 1.34 | 0.671 (inactive) | 0.0839 (inactive) | -0.37 (inactive) | 1.48 | 0.875 (inactive) | -0.103 | 1.41 | 0.763 | -0.0592 |
| COc1cccc([C@H]2Oc3ccc(OC)cc3C(=NO[C@H](C)c3cn([C@H](CO)Cc4ccccc4)nn3)[C@@H]2O)c1 | -0.129 | -0.0315 | -0.112 | -0.0993 | -0.468 | -0.72 | -0.504 | 0.787 (inactive) | 0.107 | -0.134 | 0.203 | -1.77 (inactive) | 0.226 (inactive) | -1.21 (inactive) | 0.202 | 0.928 (inactive) | -0.126 | 0.259 | -0.657 | -0.188 |
| C[C@@H]1CC[C@H]2C(=O)O[C@@H](COc3ccc(C(C)(C)C)cc3)CN2[C@@H]1c1ccc(Br)cc1 | -0.368 | -0.257 | -0.162 | -0.249 | -0.538 | -0.0758 | -0.976 | 1.03 (inactive) | -0.217 | -0.134 | -0.118 | 0.228 (inactive) | -0.492 (inactive) | 0.147 (inactive) | -0.158 | -0.0121 (inactive) | 0.464 | -0.835 | -0.91 | -0.0946 |
| O=C1CCCC=C1C(CCc1ccccc1)OC(=O)c1ccc(Br)cc1 (stereo not given) | -0.351 | 0.0329 | -0.0841 | 0.335 | 0.047 | -0.532 | -0.529 | 3.31 (inactive) | -0.205 | -0.137 | -0.429 | -0.596 (inactive) | -2.94 (inactive) | -2.46 (inactive) | -0.699 | 0.037 (inactive) | -0.159 | 0.354 | -0.445 | -0.12 |
| CC(CCN1CCc2nc(-c3ccccc3)c(-c3ccccc3)cc2C1)=NOC[C@@H](O)[C@H]1O[C@@H]2OC(C)(C)O[C@@H]2[C@H]1O | -0.621 | 0.59 | -0.085 | 0.455 | 0.331 | 0.609 | 0.676 | 1.54 (inactive) | 0.319 | 0.0139 | 1.53 | -0.987 (inactive) | -4.63 (inactive) | -4.56 (inactive) | 1.78 | 1.23 (inactive) | -0.342 | 0.449 | 0.41 | -0.0409 |
| CCOC(=O)NN=C1C[C@@H](O)[C@@H](O)[C@@H]2[C@@H]3C(=O)N(c4cccc(Oc5ccccc5)c4)C(=O)[C@@H]3CC[C@@H]12 | -0.216 | 1.21 | -0.085 | 0.542 | -0.202 | 0.823 | 0.81 | -0.233 (inactive) | 0.0218 | -0.249 | -0.037 | -0.73 (inactive) | 0.385 (inactive) | -0.869 (inactive) | 1.26 | 0.205 (inactive) | -0.335 | 0.918 | -0.362 | -0.163 |
| CO[C@H]1COC(=O)CCC[C@@H](C)[C@H](OC)COC(=O)[C@@H]2CCCN2C(=O)CC=C[C@@H]1C | -0.442 | 2.09 | -0.294 | -0.142 | -0.164 | -0.508 | 0.505 | 0.362 (inactive) | -0.194 | 0.113 | 1.53 | -0.671 (inactive) | 0.044 (inactive) | -0.986 (inactive) | -1.77 | -0.476 (inactive) | -0.183 | 1.82 | 0.473 | 0.0869 |
| C#CCCCON=C1[C@H]2CCn3c(=O)n(-c4ccccc4)c(=O)n3[C@H]2[C@H](O)[C@@H]2O[C@H]12 | -0.306 | 0.0575 | -0.24 | 0.201 | 0.47 | -0.0335 | 0.478 | -1.91 (inactive) | 0.212 | -0.134 | 0.192 | -1.65 (inactive) | -0.813 (inactive) | -0.864 (inactive) | 0.463 | -0.623 (inactive) | -0.202 | 0.422 | 0.496 | -0.0938 |
| CCCNC(=O)OC[C@H]1O[C@H](CCON=C(C)CCN2CCCc3nc(C)c(C)cc32)C=C[C@@H]1Oc1ccc(OC)cc1 | -0.0324 | -0.0773 | -0.0611 | 0.552 | 0.661 | 0.639 | 0.685 | -0.46 (inactive) | 0.504 | -0.0994 | 1.55 | -0.663 (inactive) | -0.604 (inactive) | -0.0042 (inactive) | 2.38 | 1.05 (inactive) | 0.0408 | 0.634 | 0.991 | 0.101 |
| C[C@H](ON=C1[C@H]2CCn3c(=O)n(-c4ccccc4)c(=O)n3[C@H]2[C@H](O)[C@@H]2O[C@H]12)c1cn([C@H](CO)Cc2ccccc2)nn1 | -0.317 | 0.386 | -0.0189 | 0.347 | 0.862 | -0.0139 | 0.764 | 0.68 (inactive) | 0.138 | 1.13 | 0.171 | -0.915 (inactive) | -0.348 (inactive) | -0.173 (inactive) | 0.664 | 0.547 (inactive) | -0.175 | 0.222 | 0.518 | 0.0544 |
